{"source": "paper PMC4336329", "about": "(PLoS ONE, 2015)", "note": "The campaign covered roughly 310,000 compounds. About 2,200 (0.71%) showed an effect of 50% or more. The effect is printed as a negative number. The full list was thinned out, with strong results kept by preference.", "data": [{"target": "human ether-à-go-go-related gene (hERG) potassium channel (human, UniProt Q12809)", "sequence (Q12809 whole entry, looked up)": "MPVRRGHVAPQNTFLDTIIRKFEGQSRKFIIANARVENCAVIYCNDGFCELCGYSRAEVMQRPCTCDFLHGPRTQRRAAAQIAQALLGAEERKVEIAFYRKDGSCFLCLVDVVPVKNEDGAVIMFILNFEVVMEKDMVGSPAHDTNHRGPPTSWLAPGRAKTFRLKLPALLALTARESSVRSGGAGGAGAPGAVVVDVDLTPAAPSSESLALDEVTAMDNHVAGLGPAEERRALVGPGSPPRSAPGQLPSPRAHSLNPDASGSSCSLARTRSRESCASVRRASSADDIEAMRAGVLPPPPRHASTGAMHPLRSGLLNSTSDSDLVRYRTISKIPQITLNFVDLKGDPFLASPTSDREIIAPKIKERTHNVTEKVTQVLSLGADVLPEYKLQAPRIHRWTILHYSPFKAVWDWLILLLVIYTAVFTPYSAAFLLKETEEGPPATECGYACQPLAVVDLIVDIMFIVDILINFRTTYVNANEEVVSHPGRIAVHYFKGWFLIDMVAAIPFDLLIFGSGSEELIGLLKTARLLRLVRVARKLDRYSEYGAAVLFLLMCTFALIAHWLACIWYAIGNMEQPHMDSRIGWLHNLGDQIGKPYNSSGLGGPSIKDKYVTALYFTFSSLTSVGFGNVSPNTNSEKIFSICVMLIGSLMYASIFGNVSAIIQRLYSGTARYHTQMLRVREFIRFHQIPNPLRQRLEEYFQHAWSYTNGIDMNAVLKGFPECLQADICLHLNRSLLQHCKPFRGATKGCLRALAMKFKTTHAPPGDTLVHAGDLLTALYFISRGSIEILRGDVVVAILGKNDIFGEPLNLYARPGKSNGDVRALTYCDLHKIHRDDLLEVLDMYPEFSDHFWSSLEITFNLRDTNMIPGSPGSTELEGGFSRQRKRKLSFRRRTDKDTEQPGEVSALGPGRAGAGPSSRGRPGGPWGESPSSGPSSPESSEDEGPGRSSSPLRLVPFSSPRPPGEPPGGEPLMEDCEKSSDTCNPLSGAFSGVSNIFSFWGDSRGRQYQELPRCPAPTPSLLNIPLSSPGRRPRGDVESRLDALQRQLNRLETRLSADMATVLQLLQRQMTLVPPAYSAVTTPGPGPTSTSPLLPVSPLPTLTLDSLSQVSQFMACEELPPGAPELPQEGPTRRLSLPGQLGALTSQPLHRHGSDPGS", "assay": "primary screen, population patch clamp on CHO cells stably expressing hERG; higher = less effect of the substance", "units": {"hERG current change (%, negative = inhibition) at 1uM": "%"}, "values": [{"smiles": "O=C(O)c1cc2ccccc2cc1Nc1ccccc1", "hERG current change (%, negative = inhibition) at 1uM": 6.84}, {"smiles": "Cc1ccc2oc(C(=O)Nc3ccc(S(=O)(=O)Nc4onc(C)c4C)cc3)cc(=O)c2c1", "hERG current change (%, negative = inhibition) at 1uM": 15.4}, {"smiles": "Cn1nnnc1SCC(=O)NC(C)(C)C", "hERG current change (%, negative = inhibition) at 1uM": 7.36}, {"smiles": "NC(=O)CSc1nnc(CNc2ccc(F)cc2)n1CC1CCCO1", "note": "(stereo not shown)", "hERG current change (%, negative = inhibition) at 1uM": -1.77}, {"smiles": "CCOC(=O)N1CCC(NC(=O)C2CCCN(Cc3nc(-c4cccc(Cl)c4)oc3C)C2)CC1", "note": "(stereo not shown)", "hERG current change (%, negative = inhibition) at 1uM": -50.4}, {"smiles": "Cc1ccccc1C(=O)Nc1c(C(=O)N(CCN(C)C)Cc2ccco2)oc2ccccc12", "hERG current change (%, negative = inhibition) at 1uM": -81.1}, {"smiles": "O=C(O)c1ccccc1NS(=O)(=O)c1ccccc1C(F)(F)F", "hERG current change (%, negative = inhibition) at 1uM": 5.14}, {"smiles": "CCCCCn1c(NC(=O)c2ccco2)c(C(=O)OCC)c2nc3ccccc3nc21", "hERG current change (%, negative = inhibition) at 1uM": -73.9}, {"smiles": "CCOC(=O)C1(CCOc2ccccc2)CCN(Cc2cccc(O)c2)CC1", "hERG current change (%, negative = inhibition) at 1uM": -28.7}, {"smiles": "Cc1cc(C)cc(NC(=O)Cn2nnc(C(=O)NCc3ccccc3Cl)c2N)c1", "hERG current change (%, negative = inhibition) at 1uM": 13.6}, {"smiles": "CCc1ccc(/C=C(/C#N)C(N)=S)s1", "hERG current change (%, negative = inhibition) at 1uM": 15}, {"smiles": "Cc1nc(Nc2ccccc2)[nH]c(=O)c1CCC(C)C", "hERG current change (%, negative = inhibition) at 1uM": 1.92}, {"smiles": "C#CC1CN(Cc2ccccc2)CC(C#C)N1C.Cl", "note": "(stereo not shown)", "hERG current change (%, negative = inhibition) at 1uM": 15.1}, {"smiles": "CN(CC(=O)NCc1ccc(F)cc1)Cc1ccc(Br)cc1", "hERG current change (%, negative = inhibition) at 1uM": 2.94}, {"smiles": "C1CCN(c2nc(N3CCCCC3)nc(N3CCNCC3)n2)CC1", "hERG current change (%, negative = inhibition) at 1uM": 2.68}, {"smiles": "COc1ccc(S(=O)(=O)Nc2ccc(-c3ccc(N4CCCC4)nn3)cc2)cc1C", "hERG current change (%, negative = inhibition) at 1uM": 11.6}, {"smiles": "O=C(Nc1ccccc1N1CCCC1)c1cc(S(=O)(=O)N2CCOCC2)ccc1Cl", "hERG current change (%, negative = inhibition) at 1uM": -9.58}, {"smiles": "Cc1ccc(C(=O)N/C(=C\\c2cccc([N+](=O)[O-])c2)C(=O)NCc2ccncc2)cc1", "hERG current change (%, negative = inhibition) at 1uM": -65.3}, {"smiles": "CCCN1Cc2cccc(C(N)=O)c2C1=O", "hERG current change (%, negative = inhibition) at 1uM": 3.15}, {"smiles": "COc1ccc(CC(=O)NNS(=O)(=O)c2ccc([N+](=O)[O-])cc2)cc1OC", "hERG current change (%, negative = inhibition) at 1uM": 16}, {"smiles": "O=C1OC(NC(=O)c2ccccc2)C(n2cc(CO)nn2)=C1Cl", "note": "(stereo not shown)", "hERG current change (%, negative = inhibition) at 1uM": -3.22}, {"smiles": "CCOC(=O)c1cc2c(=O)n3ccccc3nc2n(Cc2ccccc2)c1=N", "hERG current change (%, negative = inhibition) at 1uM": -68.9}, {"smiles": "COCCn1c(SCCN2CCCCC2)nc2ccccc2c1=O", "hERG current change (%, negative = inhibition) at 1uM": -53.3}, {"smiles": "CCOC(=O)c1ccc(NC(=O)COc2coc(CN3CCc4ccccc43)cc2=O)cc1", "hERG current change (%, negative = inhibition) at 1uM": 8.2}, {"smiles": "COc1ccc(C(=O)N/N=C/c2ccc(OC)c(CN3CCCc4ccccc43)c2)cc1", "hERG current change (%, negative = inhibition) at 1uM": -6.65}, {"smiles": "CCCCCc1n[nH]c2c1CCCC2", "hERG current change (%, negative = inhibition) at 1uM": 9.3}, {"smiles": "O=C(NCc1ccccc1Cl)C1CCN(S(=O)(=O)c2ccc(-n3cnnn3)cc2)CC1", "hERG current change (%, negative = inhibition) at 1uM": -3.01}, {"smiles": "CCC(C)[C@H](NC(=O)[C@@H]1CSC2c3ccccc3C(=O)N21)C(=O)N1CCCCC1", "note": "(stereo partly shown)", "hERG current change (%, negative = inhibition) at 1uM": 8.7}, {"smiles": "CC1CCc2c(sc3c2C2=NS(=O)(=O)CCN2C=N3)C1", "note": "(stereo not shown)", "hERG current change (%, negative = inhibition) at 1uM": 15}, {"smiles": "OCCC1CN(Cc2nc(-c3ccccc3)cs2)CCN1CCc1ccccc1", "note": "(stereo not shown)", "hERG current change (%, negative = inhibition) at 1uM": -42.8}, {"smiles": "CCOCCCn1c(=NC(=O)c2cccs2)c(C#N)cc2c(=O)n3cccc(C)c3nc21", "hERG current change (%, negative = inhibition) at 1uM": -53.9}, {"smiles": "N=c1c(S(=O)(=O)c2ccccc2)cc2c(=O)n3ccccc3nc2n1CCCN1CCOCC1", "hERG current change (%, negative = inhibition) at 1uM": -42.5}, {"smiles": "Cc1ccc(S(=O)(=O)NCC2CCC(C(=O)N3CCN(C)CC3)CC2)cc1", "note": "(stereo not shown)", "hERG current change (%, negative = inhibition) at 1uM": 22.1}, {"smiles": "Cc1cccc(C(=O)NCCCNC(=O)c2ccc(C)nc2)c1", "hERG current change (%, negative = inhibition) at 1uM": 10.6}, {"smiles": "O=C(NCC1(O)CCCCC1)C1CCC(=O)N(Cc2ccccc2F)C1", "note": "(stereo not shown)", "hERG current change (%, negative = inhibition) at 1uM": 15.8}, {"smiles": "O=c1c(=Nc2ccccc2O)c(=O)c2ccccc12", "hERG current change (%, negative = inhibition) at 1uM": 17.3}, {"smiles": "O=C(Cc1ccccc1)NC1CCN(C(=O)NCc2ccccc2)CC1", "hERG current change (%, negative = inhibition) at 1uM": -8.61}, {"smiles": "CCCCCCCCCCOC(=O)Cn1c(COc2ccccc2OC)[n+](C)c2ccccc21.[Cl-]", "hERG current change (%, negative = inhibition) at 1uM": -33.2}, {"smiles": "COc1ccccc1N1CCN(C(=O)CCCN2C(=O)c3cccc4cccc(c34)C2=O)CC1.Cl", "hERG current change (%, negative = inhibition) at 1uM": -89.5}, {"smiles": "CCN(CC)S(=O)(=O)c1cc(C(=O)Nc2cccnc2)ccc1Cl", "hERG current change (%, negative = inhibition) at 1uM": -40.3}, {"smiles": "CCCCNC(=O)C1CCCN(S(=O)(=O)c2ccc(S(=O)(=O)NCC(C)C)cc2)C1", "note": "(stereo not shown)", "hERG current change (%, negative = inhibition) at 1uM": -3.36}, {"smiles": "Cc1ccc(-n2ncc3c2CC(C)(C)CC3NC(=O)c2ccncc2)cc1", "note": "(stereo not shown)", "hERG current change (%, negative = inhibition) at 1uM": -48.8}, {"smiles": "COc1cc(C(CCN2CCCC2)c2c(OC)cc(OC)c3ccc(=O)oc23)cc(OC)c1OC", "note": "(stereo not shown)", "hERG current change (%, negative = inhibition) at 1uM": -26.2}]}]}
